“And” between values parts separate entries of the source, which are not always exact repeats. Equal values may be shown once. About 5,700 (36%) of roughly 16,000 compounds were called active. Not shown: some 24% with an inconclusive outcome. Calls come from the whole dose curve; as a rule, active = well fitted curve in the direction sought with a large enough effect; inconclusive = small, poorly fitted or top-dose-only effect, or effect the other way; inactive = no such curve, though single readings can be large or run the other way. This is one part of the list. Some structures have more than one record in an assay (separate samples or runs), and their calls can disagree.
biological target: Cytochrome P450 1A2 (Homo sapiens) (UniProt P05177); assay: Cytochrome panel assay with activity outcomes; settings: recombinant CYP, pro-luciferin dealkylation, luminescence, p450-cyp1a2; series mostly up to 57.1 µM
Sequence (P05177 whole entry, looked up): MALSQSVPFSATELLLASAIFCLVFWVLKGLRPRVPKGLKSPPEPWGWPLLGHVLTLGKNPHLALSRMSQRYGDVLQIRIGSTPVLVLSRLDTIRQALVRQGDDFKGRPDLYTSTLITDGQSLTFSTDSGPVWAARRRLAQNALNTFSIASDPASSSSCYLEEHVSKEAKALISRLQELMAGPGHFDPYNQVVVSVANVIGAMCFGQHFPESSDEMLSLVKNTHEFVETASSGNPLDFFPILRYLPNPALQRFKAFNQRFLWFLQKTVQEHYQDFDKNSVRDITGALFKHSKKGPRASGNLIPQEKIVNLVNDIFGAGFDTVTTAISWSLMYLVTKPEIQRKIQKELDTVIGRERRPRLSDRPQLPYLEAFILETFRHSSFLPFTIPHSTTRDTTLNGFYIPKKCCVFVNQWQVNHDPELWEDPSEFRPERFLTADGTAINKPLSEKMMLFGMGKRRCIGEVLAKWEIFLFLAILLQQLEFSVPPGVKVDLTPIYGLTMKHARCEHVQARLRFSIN
% is set by controls: 0 for no effect and ±100 for the full control effect.

AC50, inactive:
C[C@@H]1[C@H]2CC[C@@H]3[C@@H]4CC=C5C[C@@H](N(C)C)CC[C@]5(C)[C@@H]4CC[C@@]32CN1C, O=C(NCC1CCCO1)C(c1cccnc1)N(C(=O)Cc1cccs1)c1cccnc1 (stereo not given), COCCNc1cc(-c2ccccc2CN(C)C)ncn1, CCOC(=O)N1CCN(C(=O)c2oc3ccc(S(=O)(=O)N4CCCCC4)cc3c2C)CC1, COc1ccc(-c2nc3cnc(N4CCN(C)CC4)nc3n(CCc3ccccc3)c2=O)cc1, CCOC(=O)C1=NNC2(c3ccc(Cl)cc3)C(=O)N(c3cc(C)cc(C)c3)C(=O)C12 (stereo not given), Cc1cccc(C)c1NC(=O)C(c1ccccc1)N1CCC1=O (stereo not given), CCCN1C2=NCCCN2c2ccccc21, CCN1C(=O)c2cccc3c(NC(=O)c4cccc(N5C(=O)CCC5=O)c4)ccc1c23, Cc1onc(-c2ccccc2Cl)c1C(=O)Nc1nnc(Cc2ccc(Cl)cc2)s1, COc1ccc(CN(CCN(C)C)c2ccccn2)cc1, COC(=O)N1CC(=O)N(OC)C1c1ccc(Cl)cc1Cl (stereo not given), COc1ccccc1CN1CC[C@@]2(CCCN(C(=O)c3c(C)noc3C)C2)C1, O=C(c1ccccc1)c1ccc2nc(-c3ccc(NC(=O)c4ccccc4F)cc3)[nH]c2c1, CCOC(=O)/C(C#N)=C1/C=CN(C)C=N1, O=C(c1cccc(F)c1)N1CCC[C@@]2(CCN(c3ccccc3)C2)C1, C[N+]1(C)C[C@@H](O)C[C@@H]1C(=O)[O-], CN(CC[C@@H](Oc1ccc(-c2ccccc2)cc1)c1ccc(F)cc1)CC(=O)O, C[C@H]1NC(=O)NC1=O, COc1ccc(C(=O)N2CCC3(CCCN(Cc4ccccc4OC)C3)CC2)cc1, COc1ccc(NC(C)=O)cc1NC(=O)CN1CCN(CC(=O)Nc2ccccc2Cl)CC1, OC[C@@H]1NC[C@@H](O)[C@@H](O)[C@H]1O, O=C(c1ccc(Cl)cc1)N1CCN(c2cc(=O)[nH]nc2-c2ccccc2)CC1, CCCCN(Cc1ccccc1)C(=O)c1cnc2n(c1=O)CCS2, NC(=O)C[C@H](NC(=O)Cc1ccc(O)cc1O)C(=O)O, CC(C)(C)NS(=O)(=O)c1ccc(NC(=O)NC2CCCCC2)cc1, NCC[C@H]1CCC[C@H](CCN)N1, OC(CN1CCCCC1)CN1CCCCC1, COc1ccccc1N1CCN(CCCCNC(=O)c2ccc3ccccc3c2)CC1, N[C@@H](C(=O)O)c1ccc(O)c(C(=O)O)c1, COc1cc(CN2CCN(C(=O)CC(C)C)CC2)cc(OC)c1OC, CCOc1cc2[nH]c(=O)n(CCCC(=O)NCc3ccc(OC)cc3)c(=O)c2cc1OCC, CCOC(=O)N1CCC(NC(=O)CCC(=O)N2CCOc3ccccc32)CC1, O=C(O)Cc1ccc2c(c1)N(S(=O)(=O)c1cccc(C(F)(F)F)c1)CC(C(=O)O)O2 (stereo not given), C=CCC(C)(NCc1ccccc1)c1ccco1 (stereo not given), O=C(COc1ccc(/C=N/NC(=O)c2ccccc2)cc1)Nc1ccc([N+](=O)[O-])cc1, CS(=O)(=O)N1CCN(c2ccc(C(=O)NC3C4CC5CC(C4)CC3C5)cc2[N+](=O)[O-])CC1 (stereo not given), COc1ccc(N2CCN(Cc3nc4c(c(=O)n(C)c(=O)n4C)n3CC(C)=O)CC2)cc1, CCCCCCCCCCCCCCC/C=C\[C@H](O)[C@@H](NC(=O)CCCCCCCCCCCCC)OC (tested in a mixture with another compound)

AC50, inactive and 31.6 µM (active):
NCCCCNCCCN

AC50, active:
Oc1ccc2ccccc2c1C=NCc1c(O)ccc2ccccc12 1.58 µM, CCCCSc1nnc(-c2cc3c(C(F)(F)F)nn(C)c3s2)n1C 14.1 µM, CCn1c(SCc2cccc(C)c2)nnc1-c1ccccc1 3.55 µM, O=C(Nc1ccc(Cl)cc1)OCc1cc(-c2ccccc2Cl)on1 0.447 µM, CCOC(=O)c1c(NC(=O)c2c(Br)cnn2C)c(C#N)nn1-c1ccccc1 0.631 µM, Cc1cc(C(=O)Nc2ccc(N3CCOCC3)cc2)c2ccccc2n1 10 µM, CCN(CC)CCOC(=O)C1(c2ccc([N+](=O)[O-])cc2)CCCC1 3.16 µM, CC(=O)c1cccc(NC(=O)CCC2CCCC2)c1 3.55 µM, Cn1c(-c2sccc2OCc2ccccc2)n[nH]c1=S 0.355 µM, CCCn1cnc2c1c(=O)n(CCCCC(C)=O)c(=O)n2C 12.6 µM, COc1cccc(NC(=O)COC(=O)c2c3c(nc4ccccc24)CCC(C)C3)c1 (stereo not given) 2.51 µM, COc1ccc(-c2cc(C(F)F)nc(-n3nc(C)cc3C)n2)cc1 1.78 µM, Cc1cnc(CNc2ccnc(-c3cccc(NS(C)(=O)=O)c3)n2)cn1 20 µM, CN(C)Cc1ccccc1-c1nccc(N(C)C)n1 12.6 µM, O=C(COc1ccc(Br)cc1)Nc1ccc([N+](=O)[O-])cn1 2 µM, O=C(N/N=C/c1cccc(OCc2ccccc2)c1)c1cccs1 2.24 µM, COc1ccc(CNc2nc(-c3cccc(C#N)c3)nc3ccccc23)c(OC)c1 2.51 µM, CCN(CC)c1ncnc2c1sc1nc(C)cc(C)c12 1.41 µM, COc1cc(CNCCc2c[nH]c3ccccc23)ccc1OCc1ccccc1F 25.1 µM, Cc1c(NC(=O)CCCOc2ccccc2)cccc1[N+](=O)[O-] 12.6 µM, N#Cc1nc(-c2cccs2)oc1NCc1ccccc1 1.12 µM, O=C(NCCc1ccccn1)c1cc(C(=O)C2CCCCC2)c[nH]1 14.1 µM, O=c1c(-c2nc3ccccc3s2)cccn1Cc1ccccc1 1.78 µM, CNc1cc(-c2ccccc2C)ncn1 10 µM, COc1cccc2[nH]c3c(N4CC(C)CC(C)C4)ncnc3c12 (stereo not given) 2 µM, O=C(Nc1cccc(-c2cnc3ccccc3n2)c1)c1ccc(Cl)cc1 1.12 µM, Cc1cc(-c2ccc(/C=N/n3cnnc3)o2)c([N+](=O)[O-])cc1C 0.316 µM, Cc1c(Cl)c([N+](=O)[O-])nn1Cc1ccc(C(=O)N/N=C\c2cccc(Br)c2)o1 3.16 µM, COC(=O)CSc1nnc(CNc2ccc(Cl)cc2)n1-c1ccccc1 12.6 µM, CCCCN(CC)C(=O)Cc1ccccc1OC 14.1 µM, CCCn1nnc(NC(=O)c2ccc(-c3cccc(Cl)c3)o2)n1 1.58 µM, COc1ncc2nc(-c3cccs3)c(=O)n(CCC#N)c2n1 6.31 µM, O=c1cnc2cnc(OCc3ccccc3)nc2n1Cc1ccc(F)cc1 12.6 µM, Cc1cc(NC(=O)C2CCCC2)n(-c2nc3ccccc3[nH]2)n1 2.82 µM, CN1CCN(c2ncc3nc(-c4ccc(Cl)cc4)c(=O)n(Cc4cccs4)c3n2)CC1 10 µM, C#C[C@]1(O)CC[C@H]2[C@H]3CCC4=Cc5oncc5C[C@]4(C)[C@@H]3CC[C@]21C 12.6 µM, O=C(OCC(=O)c1ccc([N+](=O)[O-])cc1)/C(=C\c1ccc(Cl)cc1)NC(=O)c1ccccc1 12.6 µM, Cn1cc(C(=O)OCC2CCN(CCNS(C)(=O)=O)CC2)c2ccccc21 15.8 µM, Cc1cc2ccccn2c1C(=O)c1ccc(Cl)cc1 3.16 µM, Cc1ccc(S(N)(=O)=O)cc1NC(=O)/C=C/c1cccs1 12.6 µM, Cc1ccccc1-c1ccc2ncnc(NCc3cccs3)c2c1 2.51 µM, Cc1nc2ccccn2c1C(=O)CSc1ccccc1Cl 8.91 µM, CCCCc1[nH]c(=O)c(C#N)c2c1CCCC2 5.01 µM, CNC(=S)N1CCN(c2cccc(OC)c2)CC1 15.8 µM

activity, negative = inhibition, inactive:
O=P(O)(CCP(=O)(O)c1ccccc1)c1ccccc1 -14.2% [at 11.4 µM], CCN1C(=O)[C@H]2[C@H]3[C@H](O)[C@H](O)C/C(=N/NC(=O)OCc4ccccc4)[C@@H]3CC[C@@H]2C1=O -2.34% [at 11.4 µM], C[C@H]1[C@H](C)OC(=O)C[C@H](O)C[C@H](O)C[C@H](O)CC[C@H](O)[C@H](O)CC(=O)C[C@H](O)[C@H](C(=O)O)[C@H](O)C[C@H](O[C@@H]2O[C@@H](C)[C@H](O)[C@@H](N)[C@@H]2O)C=CC=CC=CC=CCCC=CC=C[C@@](C)(O)[C@H]1O 12.4% [at 11.4 µM], C[C@]12CC[C@H]3c4ccc(OC[C@H]5CO5)cc4CC[C@H]3[C@H]1CC[C@@H]2O -8.48% [at 11.4 µM], O=C(O)[C@@H]1[C@H](C(=O)O)[C@H]2C(=O)C=C[C@H]1N2Cc1ccccc1 -3.91% [at 2.29 µM], CC(C)C(=O)N[C@@H]1CCCN1C(=O)/C=C\c1ccccc1 0.0238% [at 11.4 µM], Cc1cnc2cc(Cl)ccc2c1SCC(=O)O -2.26% [at 2.29 µM], COc1cccc([C@H]2Oc3ccc(OC)cc3/C(=N\O[C@@H](C)c3cn([C@H](CO)Cc4ccccc4)nn3)[C@@H]2O)c1 -7.2% [at 11.4 µM] and -11.9% [at 11.4 µM], O=C(NNC(=O)c1ccncc1)c1ccncc1 -7.18% [at 11.4 µM], CCN1C(=O)[C@H]2[C@H]3[C@H](O)[C@H](O)C/C(=N/OC[C@@H](O)COCc4ccco4)[C@@H]3CC[C@@H]2C1=O -5.56% [at 11.4 µM], C[C@@H]1/C=C\CC(=O)OC[C@H](C)C(=O)N[C@@H](C)C(=O)OC1 -0.299% [at 11.4 µM]

Reference: PubChem BioAssay AID1851 (National Center for Advancing Translational Sciences (NCATS), 2009)
